# PubChem BioAssay (NCATS)
# Records with an inconclusive call do not appear. Values without a mark were called inactive. Active and inactive are the calls of the source. Calls follow the shape of the dose curve; as a rule, active = well fitted inhibition curve with a large enough effect; inconclusive = small, poorly fitted or top-dose-only effect; inactive = flat fitted curve, though single readings scatter.
# Biological target: Phospholipid hydroperoxide glutathione peroxidase GPX4 (Homo sapiens) (UniProt P36969)
# Assay: Primary qHTS Assay for Inhibitors of Recombinant Selenoprotein Glutathione Peroxidase 4 (GPX4) (AID 1845192); also: nearly all actives have a fitted effect of over 65% in size
# Conditions: recombinant GPX4, GR-coupled NADPH fluorescence, 15 min; series mostly up to 50 µM; activity change, negative = inhibition: at the top concentration
# In short: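 NADPH consumption, followed by fluorescence at 340/450 nm between 0 and 15 min, reports GPX4 activity via coupled glutathione reductase (100 nM). Enzyme 200 nM was pre-exposed to compound 30 min; 0.5 mM cumene hydroperoxide and 1 mM GSH served as substrates.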
# % is scaled to controls: 0 for no effect and ±100 for the full control effect; potency is read from the fitted curve at half-maximal effect.
# Chain of Phospholipid hydroperoxide glutathione peroxidase GPX4 (Homo sapiens) (P36969 whole entry, looked up): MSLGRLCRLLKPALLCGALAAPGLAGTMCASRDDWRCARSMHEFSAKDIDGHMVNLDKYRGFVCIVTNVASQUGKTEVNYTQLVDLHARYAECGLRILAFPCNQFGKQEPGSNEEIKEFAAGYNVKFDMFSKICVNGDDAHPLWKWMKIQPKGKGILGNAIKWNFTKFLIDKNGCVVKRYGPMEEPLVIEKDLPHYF
Compound,"activity change, negative = inhibition",outcome,Potency
CC(C)C(=O)OCC(=O)[C@@]12OC(C3CCCCC3)O[C@@H]1C[C@H]1[C@@H]3CCC4=CC(=O)C=C[C@]4(C)[C@H]3[C@@H](O)C[C@@]12C (stereo not given in full),-15%,,
CC(C)C[C@H](NC(=O)[C@@H](Cc1c[nH]c2ccccc12)NC(=O)[C@H](Cc1ccc(O)cc1)NC(=O)[C@H](CO)NC(=O)[C@H](Cc1c[nH]c2ccccc12)NC(=O)[C@H](Cc1cnc[nH]1)NC(=O)[C@@H]1CCC(=O)N1)C(=O)N[C@@H](CCCN=C(N)N)C(=O)N1CCC[C@H]1C(=O)NCC(N)=O,,inactive [at 27.8 µM],
COCC1=C(C(=O)OC(C)OC(=O)OC(C)C)N2C(=O)[C@@H](NC(=O)/C(=N/OC)c3csc(N)n3)[C@H]2SC1 (stereo not given in full),,,10 µM (active)
COc1cc2c(c(OC)c1OC)-c1c(cc3c(c1OC)OCO3)C[C@H](C)[C@@](C)(O)C2,,inactive,
NC(=O)C1CCCN1C(=O)C(Cc1cnc[nH]1)NC(=O)C1CCC(=O)N1 (stereo not given),-16.6%,,
CCCCCCCCCCCCCCCC(=O)OCC(=O)[C@@]1(O)[C@H](C)C[C@H]2[C@@H]3CCC4=CC(=O)C=C[C@]4(C)[C@@]3(F)[C@@H](O)C[C@@]21C,-22.8%,,
O=C(O)C(O)C(O)C(=O)O (stereo not given),-16%,,
CCCCC[C@H](O)/C=C/[C@@H]1[C@@H](C/C=C/CCCC(=O)O)[C@@H](O)C[C@H]1O,-26.9%,,
O=C(OC1C[C@@H]2CC3C[C@@H](C1)N2CC3=O)c1c[nH]c2ccccc12 (stereo not given in full),-16.6%,,
COc1ccc(CC(C)(C)NC[C@H](O)c2cc(O)cc3c2OCC(=O)N3)cc1,4.22%,,
O[C@@H]1[C@@H](O)[C@@H](O)OC[C@@H]1O,,inactive [at 150 µM],
CCCCCCCCCC(=O)OCCN1CCN(CCCN2c3ccccc3Sc3ccc(C(F)(F)F)cc32)CC1,,inactive,
OC(CCN1CCCCC1)(c1ccccc1)C1CCCC1 (stereo not given),1.7%,,
O=C(O)C[C@@H]1CC[C@H](NC(=O)Cc2cccs2)B(O)O1,1.37%,,
CCN1CCC(=C2c3ccccc3CCc3ccccc32)C1C (stereo not given),-17.1%,,
C[N+](C)(C)C1CCC(CC2CCC([N+](C)(C)C)CC2)CC1 (stereo not given),,inactive,
CO[C@@H]1[C@@H](O[C@@H]2O[C@H](C)[C@@H](O[C@H]3C[C@@](C)(O)[C@H](O)[C@H](C)O3)[C@H](N(C)C)[C@H]2O)[C@@H](CC=O)C[C@@H](C)[C@@H](O[C@H]2CC[C@H](N(C)C)[C@@H](C)O2)/C=C/C=C/C[C@H](C)OC(=O)C[C@H]1O,-16.3%,,
CCC(CN)CC(C)CNCC(O)CNCC(CC)CC(CC)CN (stereo not given),,inactive,
OC[C@H]1O[C@H](O)[C@H](O)[C@@H](O)[C@@H]1O,-3.67%,,
CCC1OC(=O)C(C)C(OC2CC(C)(OC)C(O)C(C)O2)C(C)C(OC2OC(C)CC(N(C)C)C2O)C(C)(O)CC(C)C2NC(COCCOC)OC(C2C)C1(C)O (stereo not given),,inactive,

Compound,"activity change, negative = inhibition",outcome,Potency
CNCC(=O)OCc1cccnc1N(C)C(=O)OC(C)[n+]1cnn(C[C@](O)(c2cc(F)ccc2F)[C@@H](C)c2nc(-c3ccc(C#N)cc3)cs2)c1 (stereo not given in full),-27.7%,,
CC(=O)OC1CCC2(C)C(=CCC3C2CCC2(C)C(c4cccnc4)=CCC32)C1 (stereo not given),,inactive,
Cc1ccc(S(=O)(=O)O)cc1,,inactive,
OCC1OC(c2ccc(Cl)c(Cc3ccc(OC4CCOC4)cc3)c2)C(O)C(O)C1O (stereo not given),,inactive,
Cc1cc(O)ccc1C(C)(C)C,4.57%,,
CC(C=CC1=C(C)CCCC1(C)C)=CC=CC(C)=CC(=O)Oc1c(C)c(C)c2c(c1C)CC[C@@](C)(CCC[C@H](C)CCC[C@H](C)CCCC(C)C)O2,,inactive [at 4.52 µM],
CCC[C@@H]1C[C@@H](C(=O)N[C@@H](C2O[C@H](SC)[C@H](O)[C@@H](O)[C@H]2O)[C@H](C)Cl)N(C)C1 (stereo not given in full),-23.3%,,
CCCC1CC(C(=O)NC(C(C)Cl)C2OC(SC)C(OP(=O)(O)O)C(O)C2O)N(C)C1 (stereo not given),1.24% [at 27.8 µM],,
CCCCCC(O)/C=C/[C@@H]1C(CCCCCCC(=O)O)C(=O)C[C@@H]1O (stereo not given in full),-3.54%,,
Cc1oc(=O)oc1COC(=O)N1CC[C@@H](N2CC/C(=C\C3=C(C(=O)O)N4C(=O)[C@@H](NC(=O)/C(=N/O)c5nsc(N)n5)[C@H]4SC3)C2=O)C1,,,10 µM (active)
CCCCCCCCCCCCCCCCCCCCCCCCCCCCO,,inactive [at 0.409 µM],
O=C(O)[C@H]1OC(O)[C@H](O)[C@@H](O)[C@@H]1O (stereo not given in full),,inactive,
CC(C)OC(=O)CCC/C=C\C[C@@H]1[C@@H](CC[C@@H](O)CCc2ccccc2)[C@H](O)C[C@@H]1O,4.91% [at 9.73 µM],,
O=C(O)CSc1nnc(Br)n1-c1ccc(C2CC2)c2ccccc12,-5.08%,,
CC(=O)OC1CC(OC2C(O)CC(OC3C(O)CC(OC4CCC5(C)C(CCC6C5CCC5(C)C(C7=CC(=O)OC7)CCC65O)C4)OC3C)OC2C)OC(C)C1O (stereo not given),-16.4%,,
CCCC(=O)Nc1ncnc2c1ncn2C1O[C@@H]2COP(=O)(O)O[C@H]2[C@H]1OC(=O)CCC (stereo not given in full),-15.2%,,
OB1OCc2cc(F)ccc21,2.79%,,
Cc1cc2nc3c(=O)[nH]c(=O)nc-3n(C[C@H](O)[C@H](O)[C@H](O)COP(=O)(O)OP(=O)(O)OC[C@H]3O[C@@H](n4cnc5c(N)ncnc54)[C@H](O)[C@H]3O)c2cc1C,,inactive [at 27.8 µM],
O=c1c2c(c1=O)N(CCP(=O)(O)O)CCCN2,,inactive [at 100 µM],
O=C(O)[C@@H]1C(=CCO)O[C@@H]2CC(=O)N12,,inactive [at 27.8 µM],
